# Test results: ChEMBL document CHEMBL4513216, “Probing the Open Global Health Chemical Diversity Library for Multistage-Active Starting Points for Next-Generation Antimalarials” (ACS Infect Dis, 2020)
# In all, about 68,000 compounds went through this assay and about 2,700 (4%) showed an effect of 50% or more. The sample holds strong results, similar compounds and a random draw of the others, so the mix is not that of the screen.
# System: Plasmodium berghei
# Experiment: Screen against P. berghei liver stage (PbLuc), transformed with Luciferase, at 2uM
# Format: functional, HepG2
# Conditions: tested at 2 uM
row,SMILES,INHIBITION
1,Cn1cncc1C(=O)N1C[C@@H]2CCN(c3cnccn3)C[C@@H]2C1,5.44%
2,CCCS(=O)(=O)CCSc1cccc(C#N)c1,32.97%
3,CC(C)C(O)CNC(=O)Nc1cccc(-c2nccs2)c1 (centres undefined),-2.23%
4,Cc1ccncc1CN1CCOCC1c1[nH]ncc1C (centres undefined),5.01%
5,C[C@H]1C[C@H]2CN(Cc3ccccn3)CC[C@@H]2O1,66.23%
6,CC(C)(C)c1nnc(NCC(=O)N2CCc3sccc3C2)s1,33.83%
7,CCCOc1cc(CNC(=O)Nc2ccc(C)cc2)ccn1,5.88%
8,c1ccc(CN2CCCC(c3nccnc3-n3ccnc3)C2)cc1 (centres undefined),22.66%
9,COCc1nn(C(C)C)c2c1CCN(Cc1ccoc1)C2,6.35%
10,CCCC1(CO)CCCN(C(=O)CCCn2nc(C)cc2C)C1 (centres undefined),1.1%
11,COCCN1CCN(C(=O)C(c2cccc(F)c2)N(C)C)CC1 (centres undefined),48.21%
12,Cc1ncc(CN2CCOC(CNc3cccnn3)C2)s1 (centres undefined),58.05%
13,COc1ncccc1-c1nc(-c2ccccn2)nn1C1CCS(=O)(=O)C1 (centres undefined),19.12%
14,CCS(=O)(=O)N1CCC2(CC(=O)N(c3ccccc3C)C2)C1 (centres undefined),46.87%
15,CCN(CCC(F)(F)F)S(=O)(=O)c1cccc(F)c1C#N,-46.3%
16,C/C(NC(=O)c1ccco1)=C1/C(=O)C[C@@H]2[C@H]1C2(C)C,18.11%
17,COc1ccc(CN2C[C@@H]3OCCN(CCN4CCCC4)[C@@H]3C2)cc1,28.85%

row,SMILES,INHIBITION
1,CCOCCC(=O)Nc1cccc(Cl)c1C(N)=O,56.89%
2,Cc1nc(NCc2ccccc2)cc(C(C)Cn2nc(C)c(C)c2C)n1 (centres undefined),-30.88%
3,CC(C)(CNc1ccc2ccc(F)cc2n1)NS(C)(=O)=O,5.92%
4,CC(=O)N(Cc1ncc(C)o1)C1CCN(Cc2cc(C)on2)C1 (centres undefined),1.04%
5,Cc1nc(C)n(C2CCCN(C(=O)c3ccc(OC(C)C)nc3)C2)n1 (centres undefined),3.33%
6,COCCNC(=O)C1CN(Cc2ccncc2)Cc2ccnn2C1 (centres undefined),-15.71%
7,Cc1nc(N(C)C)nc2c1COCC21CCN(CC2CC2)C1 (centres undefined),-54.51%
8,CC(=O)N1CCC2(CC1)CN(C(=O)c1ccc3c(c1)OCCO3)C2,41.38%
9,CCc1cnc(CN(C)C2CCN(Cc3nnc(C4CC4)n3C)C2)o1 (centres undefined),-11.16%
10,c1cc(-c2cscn2)cc(N2CCC(NCCc3cccs3)CC2)c1,-15.42%
11,CCOC(=O)CC(C)Nc1nc(C2CCCC2)nc2c1cnn2C (centres undefined),57.64%
12,CN(C)Cc1nc(C(C)(C)NC(=O)C2CC(=O)N(CC3CC3)C2)no1 (centres undefined),17.39%
13,CC(NC(=O)N1CCN(c2ccccc2)CC1)c1nncn1C (centres undefined),50.72%
14,COc1ccc(-c2noc([C@@H]3C[C@@H](O)CN3C3CCOCC3)n2)cc1,38.62%
15,CCc1nn(C)c(Cl)c1CN(CCOC)Cc1cnn(C)c1,-0.41%
16,Cc1cnc(CN2CCCC(c3cc(C)[nH]n3)C2)cn1 (centres undefined),43%
17,Cc1ccc(C(=O)NCCN2CCOCC2)cc1N(C)S(C)(=O)=O,70.2%
